Source: PubChem BioAssay
Pf growth 96h = P. falciparum growth inhibition at 96 hour, primary screen for plastid delayed-death inhibitors; P. falciparum luciferase reporter growth, 96 h; Potency, µM (highest dose often 28.7 µM), for the others: at the highest dose activity change, negative = inhibition, most hits filed as inhibitors; actives 6.9% (n = 320,000); AID 504834; note: potency is the fitted concentration of half-maximal effect; % is set by controls: 0 for no effect and ±100 for the full control effect
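Infected RBCs, 2% Hct / 0.05% parasitemia final; luciferase-reporter P. falciparum; cpd 96 h, 37 C, 5% CO2; luciferase detection reagent; luminescence.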
NS1 function inh = inhibitors of influenza NS1 protein function; actives 0.4% (n = 270,000); Potency, µM (highest dose often 46.1 µM), for inactives: at the highest dose activity, positive = more growth; AID 2326; calls by dose curve; note: potency is the fitted concentration of half-maximal effect; actives are rising curves; nearly all actives have a fitted effect of over 50% in size
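A cell-based growth assay was used: compounds that relieve NS1-induced slow growth of budding yeast raise OD600. Assay medium was yeast nitrogen base with ammonium sulphate and -URA supplement, pH 6.0, with 2% galactose.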
Shiga inhibitor = inhibitors of Shiga toxin in Vero cells | Vero cells, Shiga toxin protein synthesis inhibition reporter | inhibition, % at 38.7 µM | actives 9.2% (n = 290,000); in the data active = inhibition mostly above about 28%, no sharp cut-off; inactive = mostly below about 43%; note: 0% is about no effect
Pf growth 48h = inhibits P. falciparum growth in the first generation, 48 h; actives 5.9% (n = 310,000); P. falciparum luciferase growth in erythrocytes, 48 h; Potency, µM (doses to about 28.7 µM), for inactives: at the highest dose activity change, negative = inhibition, hits mostly inhibitors; AID 504832; note: potency is the fitted concentration of half-maximal effect; % is set by controls: 0 for no effect and ±100 for the full control effect
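Parasite viability was followed by luminescence of a genomically integrated firefly luciferase. Cultures held 0.1% parasitemia at 2% hematocrit (final), incubated under 5% CO2 at 37 C.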
CHX counter = counter-screen hit for Shiga toxin inhibitors, cycloheximide; cell reporter, cycloheximide protein synthesis inhibition counterscreen; max response, %; actives 12% (n = 300,000); AID 2314; in the data active = max response mostly above about 13%, no sharp cut-off; inactive = mostly below about 14%; note: read at 38.3 µM for the half of the compounds with a filed dose; 0% is about no effect
The depositor's hits bear a star; i = inactive; ? = inconclusive; / = no result shown; [ ] = another dose, or the depositor's remark. In the library only some 21% were active in any assay of this set; here they are far more common. Unless noted, calls come from the whole dose curve; as a rule, active = well fitted inhibition curve with a large enough effect; inconclusive = small, poorly fitted or top-dose-only effect, or another doubt; inactive = no such curve, though single readings can be large or run the other way.

SMILES | Pf growth 96h | NS1 function inh | Shiga inhibitor | Pf growth 48h | CHX counter
CCCN(CCC)CCNC(=O)c1cc2c(-c3ccc(Cl)cc3)nn(C)c2s1 | 11.1% | 1.0% | -2.8 | 0.465µM* | -1.1
COCCNC(=O)c1cccc(C)c1[N+](=O)[O-] | ? | 2.5% | -11.7 | 28.2% | -3.3
CCCCOc1ccc(C2CC(=O)N(C)C2=O)cc1 (stereo unspecified) | 73.3% | 11.7% | 31.7* | 41.9% | 20.5*
O=C(Nc1cc(S(=O)(=O)N2CCCC2)ccc1OCC(F)(F)F)c1ccccc1F | 14.3% | -6.1% | -12.5 | -7.3% | -3.0
COc1ccccc1-c1cc(C(=O)N2CCCC2)no1 | ? | -27.2% | 84.4* | 131.6% | 33.7*
COc1ccc(CCN(C)C(=O)c2cc(-c3ccccc3)nc3ccccc23)cc1OC | 7.38µM* | -44.6% | -11.9 | 13.1µM* | -3.5
CCN(CC(=O)NC1CC1)S(=O)(=O)c1ccc(OC)cc1 | ? | 9.5% | -14.2 | -13.5% | 5.3
O=[N+]([O-])c1ccc(N2CCCCC2)s1 | -16.5% | / | -4.6 | 32.3% | 18.0*
O=C(Nc1ccc(-n2cccn2)cc1)C1CCCCN1Cc1cccc2cccnc12 (stereo unspecified) | ? | -7.9% | 11.0 | ? | 24.3*
CSC1=NC(=O)/C(=C/c2ccc(SC)cc2)S1 | 160.3% | / | 96.3 | 212.0% | 30.8*
Cc1ccc(O)c(NC(=O)c2noc(C(C)C)c2[N+](=O)[O-])c1 | ? | / | 48.7 | -25.0% | 42.3*
O=c1c2c3c(sc2ncn1/N=C/c1ccccc1)CCCC3 | -29.1% | -2.8% | 63.7* | 111.3% | 19.1*
O=C(COC(=O)C1CC(=O)N(Cc2ccco2)C1)c1ccc(OC(=O)c2ccco2)cc1 (stereo unspecified) | / | 9.8% | 26.5 | -5.0% | 10.4*
COc1ccc(C(=O)N=c2sccn2C)cc1 | 203.2% | / | 70.7* | 187.8% | 33.2*
COc1ccc(C(=O)COC(=O)CCN2C(=O)C3C4C=CC(C5CC45)C3C2=O)cc1 (stereo unspecified) | 37.4% | -39.2% | -30.8 | 16.1% | 0.8
COC(=O)c1cc(NS(=O)(=O)c2ccc(N3CCOCC3)c(N)c2)cc(C(=O)OC)c1 | 4.15µM* | ? | 5.3 | ? | -2.8
Cc1c(CC(=O)Nc2ccc(Cl)cc2)sc2ccc(Cl)cc12 | -0.2% | 2.3% | 23.6 | ? | 0.8
CCS(=O)(=O)N1Cc2ccccc2CC1C(=O)Nc1cc(S(C)(=O)=O)ccc1Cl (stereo unspecified) | ? | -2.5% | -7.5 | -8.1% | -1.8
CCc1ccc(-c2cc(C)no2)cc1S(=O)(=O)NCCc1ccccc1 | ? | -49.3% | 19.2 | -29.8% | 35.4*
COc1ccc(NC2=Nc3cccc4cccc2c34)cc1 | -28.0% | -12.9% | 49.8 | ? | 24.9*
Cc1ccc(OCc2csc(N)n2)cc1 | 176.0% | / | 83.3* | 425.4% | 34.6*
Cn1cnnc1SCc1ccc(C(=O)N=Nc2c(O)n(C)c3ccccc23)cc1 | 10.4µM* | -0.6% | -9.8 | ? | 8.8
COc1ccc(Cl)cc1NC(=O)CCc1nnc2ccc(N3CCN(C)CC3)nn12 | ? | 3.5% | 2.6 | 11.8% | 9.5
CCOC(=O)c1c(C)[nH]c(C(=O)COC(=O)COc2ccc(OC)cc2)c1C | 11.9% | 9.4% | -14.6 | 21.6% | -1.8
CCOC(=O)C(=O)N=Nc1c(O)[nH]c2ccccc12 | 26.7% | 9.0% | -10.3 | 3.4% | -3.7
SMILES | Pf growth 96h | NS1 function inh | Shiga inhibitor | Pf growth 48h | CHX counter
Cc1ccc(-c2nnn(CC(=O)O)n2)cc1 | -10.3% | -9.9% | 2.2 | 6.3% | -3.3
O=C1CSC(=S)N1c1cccnc1 | 13.1µM* | -79.7% | -27.8 | / | -1.7
COc1ccc(C(=O)O)cc1NC(=S)NC(=O)/C=C/c1ccc(C(C)C)cc1 | -9.0% | 2.8% | 26.3 | 11.5%[0.00184 µM] | 8.4
O=C1C2CCCN2c2ccc(S(=O)(=O)N3CCOCC3)cc2N1Cc1ccccc1F (stereo unspecified) | 11.7µM* | ? | -7.9 | ? | -3.5
CCOC(=O)C1CCN(C(=O)c2cc3cc4cc(OC)ccc4nc3o2)CC1 | 63.5% | -16.3% | 28.7 | ? | 32.2*
COc1ccc(C(C(=O)NC(C)(C)C)N(Cc2ccco2)C(=O)CCC(=O)Nc2ccccn2)cc1 (stereo unspecified) | ? | -25.4% | -3.2 | ? | -2.1
COc1ccc(S(=O)(=O)N2Cc3ccccc3CC2C(=O)Nc2ccc(O)cc2)cc1OC (stereo unspecified) | 3.7µM* | -36.3% | 13.8 | ? | 8.1
CCN(CC)CCNC(=O)c1cc2c(-c3ccc(Cl)cc3)nn(C)c2s1 | -26.3% | -5.9% | 12.2 | / | 11.6
CSc1nnc2c(n1)OC1(Nc3ccccc3-2)C(=O)Nc2ccccc21 (stereo unspecified) | 10.6% | / | 2.6 | 14.2% | -2.6
O=C(/C=C/c1cccc([N+](=O)[O-])c1)Nc1ccc(Cl)cn1 | 95.4% | -1.6% | 78.3 | -68.8% | 8.4
CC(=O)Nc1nnc(-c2c(-c3ccccc3Cl)noc2C)o1 | 28.3% | 0.0% | -10.2 | 20.5% | -1.5
Cc1ccc(C(=O)NCCCNC(=O)c2ccccc2F)cn1 | 2.94µM* | -11.7% | -5.4 | 2.8% | -1.9
O=C(NC1CCS(=O)(=O)C1)c1cc(-c2ccccc2)nc2ccccc12 (stereo unspecified) | 0.0% | / | 17.0 | -11.9% | 10.6
O=C(Cn1c2[n+](c3ccc(C(F)(F)F)cc31)CCCCC2)Nc1ccccc1 | ? | 19.6% | 8.9 | ? | -3.1
CCn1c(C)nc2cc(C(=O)NNC(=S)Nc3ccccc3Cl)ccc21 | i | -0.6% | 50.6* | 83.8% | 39.7*
O=C(NCc1cccs1)c1nc(-c2cccs2)no1 | -101.4%[5.75 µM] | / | 66.1* | 15.3%[5.75 µM] | 21.1*
Cc1ccccc1S(=O)(=O)c1cc2ccccc2nc1N | ? | -2.6% | -6.7 | -2.7% | -3.3
O=C(CN1CCC(NC(=O)Cc2ccccc2)CC1)Nc1cccc2ccccc12 | 8.28µM* | -6.6% | -18.9 | ? | -4.2
CCOc1ccc(-c2nc(CSc3nnc(C)s3)cs2)cc1OC | / | -66.3% | 89.2* | 26.3% | 37.1*
CC1CCCN(C(=O)CCNC(=O)Cn2cnc3ccccc3c2=O)C1 (stereo unspecified) | 13.4% | 13.3% | -7.0 | 21.0% | -3.1
